SARS PLP yeast – inhibitors of SARS-CoV papain-like protease in yeast | Potency, µM (top dose mostly 32.9 µM), for the others: at the top dose activity, positive = growth rescue, most hits filed as activators | AID 485353 | S. cerevisiae expressing SARS-CoV PLpro, growth rescue | actives 0.19% (n = 330,000); calls by dose curve; note: potency is the fitted concentration of half-maximal effect; 0% is about no effect; nearly all actives have a fitted effect of over 55% in size
HCV inhibitor – inhibitors of hepatitis C virus infection | Huh7.5.1 HCVcc-Cre infection, luciferase reporter, 44 h | Potency, µM (highest dose often 41.8 µM), for the others: top-dose activity change, negative = inhibition, usual class: inhibitors | actives 3.4% (n = 340,000) | AID 651820; active = well fitted inhibition curve with a large enough effect; inconclusive = small, poorly fitted or top-dose-only effect, or another doubt; inactive = no such curve, though single readings can be large or run the other way; note: potency is the fitted concentration of half-maximal effect; % is set by controls: 0 for no effect and ±100 for the full control effect
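Compounds are dispensed onto cells plated 4 h earlier at 1,000 per well, with HCVcc-Cre virus (about 0.5 moi) added next. Following 44 h of culture, luminescent signal is measured for 15 sec after 15 min with substrate at room temperature.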
Marburg entry inh – Marburg virus entry inhibition; actives 1.8% (n = 300,000); AID 540276; Potency, µM (top dose mostly 37.8 µM), for the others: at the top dose activity change, negative = inhibition, actives largely listed as inhibitors; Marburg virus pseudotyped entry inhibition, cell reporter; calls by dose curve; tested in HEK293 cells; note: potency is the fitted concentration of half-maximal effect; % is set by controls: 0 for no effect and ±100 for the full control effect
LASV entry inh – inhibitors of Lassa virus binding or cell entry; Lassa virus pseudotype entry inhibition, cell reporter; Potency, µM (titrated, usually from 37.9 µM), inactives show top-dose activity change, negative = inhibition, hits mostly inhibitors; actives 1.2% (n = 300,000); AID 540256; calls by dose curve; tested in HEK293 cells; note: potency is the fitted concentration of half-maximal effect; % is set by controls: 0 for no effect and ±100 for the full control effect; nearly all actives have a fitted effect of over 50% in size
HCMV inh – inhibitors of human cytomegalovirus | HFF cells, HCMV-luciferase reporter, 72 h; hits give low values | activity change, negative = inhibition, % at 57.5 µM | actives 4.5% (n = 410,000); in the data active = activity change below about -60%; inconclusive = no clear call, values can overlap the other calls; inactive = above about -39%; note: % is set by controls: 0 for no effect and ±100 for the full control effect
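After 16 h attachment at 37C, HFF cells received test compound and HCMV-luciferase (1 PFU/cell); reporter luminescence read 72 h later, data normalized against buffer-only and known inhibitor Salinomycin.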
FMDV inh – foot and mouth disease virus antiviral activity; FMDV antiviral cell-based qHTS; Potency, µM (doses to about 57.9 µM), for the others: at the highest dose activity change, negative = inhibition, most hits filed as inhibitors; actives 1.2% (n = 410,000); calls by dose curve; tested in HEK293T cells; note: read-out not given here; potency is the fitted concentration of half-maximal effect; % is set by controls: 0 for no effect and ±100 for the full control effect; nearly all actives have a fitted effect of over 45% in size
The depositor's hits bear a star; ? = inconclusive; · = not tested or not shown; + = active, no number; [ ] = another dose, or the depositor's remark. Compounds with a hit are over-represented: about 8% of the library has one in this group of screens.

SMILES	SARS PLP yeast	HCV inhibitor	Marburg entry inh	LASV entry inh	HCMV inh	FMDV inh
Cc1cccc(OCc2nnc(SCC(=O)N3CCN(c4ccccc4)CC3)o2)c1C	8%	-4%	-29%	-18%	-14	?
COc1ccc(CN2C(=O)C(n3c(C)ccc3C)c3cc(OC)ccc32)cc1 (stereo not given)	·	·	·	·	-15	·
CC(C)C(NS(=O)(=O)c1ccc2c(c1)oc(=O)n2C)C(=O)N1CCN(c2cccc(Cl)c2)CC1 (stereo not given)	·	·	-18%[46.1 µM]	?	-12	0%
Cc1cc(N)c2cc(NC(=O)Nc3ccc4nc(C)cc(N)c4c3)ccc2n1	·	·	·	·	-99*	·
CCc1ccc(CNC(=O)c2cc3c(C)nc4ccccc4c3o2)cc1	-17%	11µM*	·	·	-64*	?
CCOC(=O)c1noc2ncnc(N(CCC(=O)OC)c3ccccc3)c12	·	·	·	7%[46.1 µM]	-10	-27%
O=C(NCCC1=CCCCC1)C1CCN(S(=O)(=O)c2cccc(C(F)(F)F)c2)CC1	-1%	11µM*	·	·	33	?
COc1ccc(-c2cc(C)no2)cc1S(=O)(=O)N1CCOc2ccc(Cl)cc21	2%	-2%	·	8%[46.1 µM]	?	13%
Cc1noc(/C=C/c2ccco2)c1S(=O)(=O)N1CCC(C(=O)Nc2ccc(F)c(Cl)c2)CC1	·	·	0%[46.1 µM]	-12%[46.1 µM]	-84*	?
CCC(=O)N1c2ccc(S(=O)(=O)N3CCC(C)CC3)cc2CC1C (stereo not given)	·	·	12%[46.1 µM]	-15%[46.1 µM]	25	-1%
FC(F)(F)c1ccccc1NC(=S)Nc1cccc(Cl)c1	-1%	24%	22%[46.1 µM]	6%	-76*	-12%
CN[C@@H]1C[C@H](c2ccc(Cl)c(Cl)c2)c2ccccc21	·	·	4.6µM*	·	·	?
CN1CCN(S(=O)(=O)c2ccc(C(=O)Nc3ccccc3)cc2)CC1	6%	18%	18%	0%	19	17%
CS(=O)(=O)CCNCc1nc(-c2ccc3ncnc(Nc4ccc(OCc5cccc(F)c5)c(Cl)c4)c3c2)cs1	·	·	·	·	·	9%
CCn1c(COc2c(C)cccc2C)nnc1SCC(=O)N1CCN(c2ccccc2)CC1	2%	35µM*	?	?	?	?
CCOC(=O)c1cnc(SCc2nc(N)nc(Nc3ccccc3)n2)nc1N	4%	?	-14%	0%	-82*	?
CN(CCO)C(=O)c1cn(C2CCCN(Cc3ccc(C(F)(F)F)cc3)C2)nn1 (stereo not given)	·	·	·	·	·	-16%
COc1ccc(OC)c(/C=C/C(=O)c2ccc(Cl)cc2)c1	-13%	?	-4%	4%	-10	22µM*
O=C1NC(=S)NC(=O)C1=Cc1cccn1-c1ccc(O)cc1	0%	?	·	·	-99*	20µM*
COc1cccc(-c2ccc(NC(=O)C3CCCN(Cc4cnn(C(C)C)c4)C3)cc2)c1 (stereo not given)	?	11µM*	?	?	-108*	?
COc1cc(/C=C2/C(=O)CNC2=O)ccc1O	-2%	13%	4%	?	57	-7%
CCCCCCCCCCCCC(C(=O)O)C(C)C(=O)O (stereo not given)	·	·	·	·	·	10%
C[C@@H](C(=O)NCCc1ccccc1)N1C(=O)N2CCc3c([nH]c4ccccc34)[C@@]2(C)C1=O	-24%	11µM*	·	·	-5	-33%
Cc1ncc([N+](=O)[O-])n1CC(=O)Nc1ccc(F)cc1	2%	39%	0%	3%	10	21%
O=C1OCC/C1=C\c1ccc2c(c1)OCO2	0%	11%	7%[46.1 µM]	12%[46.1 µM]	19	-1%
SMILES	SARS PLP yeast	HCV inhibitor	Marburg entry inh	LASV entry inh	HCMV inh	FMDV inh
CCOc1cc(C(=O)O/N=C(\N)c2ccccn2)cc(OCC)c1OCC	-15%	?	·	·	45	-7%
O=C(CSc1nnc2ccccn12)NNC(=O)c1cccc(Cl)c1	6%	1%	-6%	26%	-9	9%
NNC(=O)c1[nH]c2ccc([N+](=O)[O-])cc2c1-c1ccccc1	0%	?	·	·	-89*	-13%
CCOc1ccc(Nc2c(S(=O)(=O)c3ccc(Cl)cc3)cnc3ccc(OCC)cc23)cc1	·	·	?	·	-26	-18%
Cc1cc(C)c2nc(N(CCCN(C)C)C(=O)C3=COCCO3)sc2c1	3%	32µM*	20µM*	?	-2	0%
O=C(O)c1sc2cc(C(F)(F)F)cnc2c1-c1ccccc1	8%	18%	1%	1%	-8	2%
CCN1C(=O)c2ccccc2S(=O)c2ccc(C(=O)NCc3ccc(Cl)cc3)cc21 (stereo not given)	·	·	11%[46.1 µM]	-2%[46.1 µM]	-26	?
COc1cc2c(c(OC)c1OC)-c1ccc(SC)c(=O)cc1C(NC(=O)C(F)(F)F)CC2 (stereo not given)	·	-16%	?	?	-81*	?
COc1cc(C(=O)NC(=S)Nc2ccc(Cc3ccncc3)cc2)cc(OC)c1OC	-2%	?	·	·	-24	-17%
O=C(c1cccs1)N1N=C(c2ccccc2)CC1c1ccccc1O (stereo not given)	0%	-14%	?	30%[46.1 µM]	-60*	2%
N[C@@H](C(=O)O)[C@@H](CC(=O)O)c1ccc(Cl)cc1	·	·	·	·	·	-7%
Cc1ccc(NC(=O)CSc2nc3ccccc3c(=O)n2CCCN2CCCCC2)cc1Cl	-12%	2µM*	?	?	-97*	-25%
S=C(Nc1ccccc1Cl)N1CCCC(c2ccccc2)=N1	-1%	-84%	-23%[46.1 µM]	-14%	-25	-9%
COc1ccc(N2CCN(c3nc4ccccc4n4c(C)nnc34)CC2)cc1	·	·	·	-8%[46.1 µM]	-11	-2%
CCc1nc2c(OCCn3cccc3)cccn2c1N(C)C(=O)CC(C)C	·	·	·	·	-2	-3%
CCOC(=O)c1cnc(SCC(=O)Nc2cc(OC)cc(OC)c2)nc1N	2%	?	-1%	-21%	-60*	0%
Cc1cccc(NC(=O)C2CCN(c3nnc(C)c4c(C)n(-c5ccccc5)nc34)CC2)c1C	·	·	·	0%[46.1 µM]	49	-9%
Cc1ccc2oc(C(=O)Nc3nc(-c4ccc(F)cc4)ns3)c(C)c2c1	·	·	0%[46.1 µM]	2%[46.1 µM]	46	-3%
Nc1c(N(CCC2=CCCCC2)C(=O)COc2ccc(F)cc2)c(=O)[nH]c(=O)n1Cc1ccccc1	18%	13µM*	·	·	·	-22%
Cn1c(/C=C(\C#N)C(N)=S)ccc1-c1ccc(Br)cc1	0%	-22%	·	·	46	-15%
CCOc1ccc2nc(NC(=O)CS(=O)(=O)c3ccc(Cl)cc3)sc2c1	·	·	·	?	+	-14%
COC(=O)c1ccc2c(c1)C(C)(C)C(/C=C/c1ccc(OC)c(OC)c1OC)=[N+]2C	-5%	10µM*	?	?	-105*	16µM*
O=C(CN1CCN(C2CCCCC2)CC1)Nc1ccc(Br)cc1	1%	10µM*	-22%[46.1 µM]	-5%	33	-7%

Bioassay records as filed in PubChem BioAssay.
